The sample as a whole holds a higher share of the strongest signals than the screen did.
Experiments:
Assay in all cases: glycan array binding signal (z-score within array); higher = stronger binding
Conditions in all cases: glycan notation: IUPAC condensed, linker removed
[1] = target: Fuc(a1-2)Gal(b1-3)GalNAc(b1-3)Gal
How it was run: (§1)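 From the Consortium for Functional Glycomics database, 3228 arrays were curated, keeping only those whose protein sequence was available. Binding is given as a within-array Z-score averaged across arrays sharing a protein sequence and across linkers. Negative Z-scores can be read as non-binding.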

[2] = target: Fuc(a1-2)Gal(b1-3)GalNAc(b1-3)Gal(b1-4)Glc
How it was run: as §1

[3] = target: Fuc(a1-2)Gal(b1-4)[Fuc(a1-3)]GlcNAc
How it was run: as §1

Fuc(a1-3)GlcNAc = target: Fuc(a1-3)GlcNAc
How it was run: as §1

[4] = target: Gal(b1-3)GalNAc(b1-3)Gal(b1-4)GlcNAc
How it was run: as §1

[5] = target: Gal(b1-4)GlcNAc(b1-2)Man(a1-3)[Gal(b1-4)GlcNAc(b1-2)Man(a1-6)]Man(b1-4)GlcNAc(b1-4)GlcNAc
How it was run: as §1

Gal3S6S(b1-4)GlcNAc = target: Gal3S6S(b1-4)GlcNAc
How it was run: as §1

[6] = target: GlcNAc(b1-3)Gal(b1-3)GalNAc
How it was run: as §1

GlcNAc(b1-3)Gal(b1-4)Glc = target: GlcNAc(b1-3)Gal(b1-4)Glc
How it was run: as §1

[7] = target: GlcNAc(b1-3)Gal(b1-4)GlcNAc(b1-3)Gal(b1-4)GlcNAc
How it was run: as §1

[8] = target: GlcNAc(b1-3)[GlcNAc(b1-6)]GlcNAc
How it was run: as §1

[9] = target: GlcNAc(b1-4)Gal(b1-4)GlcNAc
How it was run: as §1

[10] = target: Man(a1-2)Man(a1-3)[Man(a1-3)[Man(a1-6)]Man(a1-6)]Man(b1-4)GlcNAc(b1-4)GlcNAc
How it was run: as §1

Man(a1-3)[Man(a1-6)]Man = target: Man(a1-3)[Man(a1-6)]Man
How it was run: as §1

[11] = target: Neu5Ac(a2-3)Gal(b1-4)GlcNAc(b1-3)Gal(b1-4)GlcNAc
How it was run: as §1

[12] = target: Neu5Ac(a2-3)Gal(b1-4)[Fuc(a1-3)]GlcNAc6S
How it was run: as §1

Neu5Ac(a2-3)GalNAc = target: Neu5Ac(a2-3)GalNAc
How it was run: as §1

[13] = target: Neu5Ac(a2-3)[GalNAc(b1-4)]Gal(b1-4)Glc
How it was run: as §1

[14] = target: Neu5Ac(a2-6)Gal(b1-4)GlcNAc(b1-2)Man(a1-3)[Neu5Ac(a2-6)Gal(b1-4)GlcNAc(b1-2)Man(a1-6)]Man(b1-4)GlcNAc(b1-4)GlcNAc
How it was run: as §1

[15] = target: Neu5Ac(a2-6)Gal(b1-4)GlcNAc6S
How it was run: as §1

[16] = target: Neu5Ac(a2-8)Neu5Ac(a2-3)Gal(b1-4)Glc
How it was run: as §1

[17] = target: Fuc(a1-2)Gal(b1-3)[Fuc(a1-4)]GlcNAc(b1-3)[Gal(b1-4)GlcNAc(b1-6)]Gal(b1-4)Glc
How it was run: as §1

Fuc(a1-2)Gal(b1-4)GlcNAc = target: Fuc(a1-2)Gal(b1-4)GlcNAc
How it was run: as §1

[18] = target: Fuc(a1-2)Gal(b1-4)GlcNAc(b1-3)GalNAc
How it was run: as §1

[19] = target: Fuc(a1-2)Gal(b1-4)GlcNAc6S
How it was run: as §1

Fuc(a1-2)Gal6S(b1-4)Glc = target: Fuc(a1-2)Gal6S(b1-4)Glc
How it was run: as §1

Fuc(a1-2)[Gal(a1-3)]Gal = target: Fuc(a1-2)[Gal(a1-3)]Gal
How it was run: as §1

[20] = target: Fuc(a1-2)[Gal(a1-3)]Gal(b1-4)GlcNAc
How it was run: as §1

[21] = target: Fuc(a1-2)[Gal(a1-3)]Gal(b1-4)GlcNAc(b1-2)Man(a1-3)[Fuc(a1-2)[Gal(a1-3)]Gal(b1-4)GlcNAc(b1-2)Man(a1-6)]Man(b1-4)GlcNAc(b1-4)GlcNAc
How it was run: as §1

[22] = target: Fuc(a1-2)[GalNAc(a1-3)]Gal(b1-3)GlcNAc(b1-2)Man(a1-3)[Fuc(a1-2)[GalNAc(a1-3)]Gal(b1-3)GlcNAc(b1-2)Man(a1-6)]Man(b1-4)GlcNAc(b1-4)GlcNAc
How it was run: as §1

[23] = target: Fuc(a1-2)[GalNAc(a1-3)]Gal(b1-4)GlcNAc
How it was run: as §1

[24] = target: Fuc(a1-2)[GalNAc(a1-3)]Gal(b1-4)GlcNAc(b1-2)Man(a1-3)[Fuc(a1-2)[GalNAc(a1-3)]Gal(b1-4)GlcNAc(b1-2)Man(a1-6)]Man(b1-4)GlcNAc(b1-4)GlcNAc
How it was run: as §1

[25] = target: Fuc(a1-2)[GalNAc(a1-3)]Gal(b1-4)GlcNAc(b1-3)Gal(b1-4)GlcNAc
How it was run: as §1

[26] = target: Fuc(a1-2)[GalNAc(a1-3)]Gal(b1-4)GlcNAc(b1-3)Gal(b1-4)GlcNAc(b1-3)Gal(b1-4)GlcNAc
How it was run: as §1

[27] = target: Fuc(a1-3)[Gal(b1-4)]GlcNAc
How it was run: as §1

Fuc(b1-3)GlcNAc = target: Fuc(b1-3)GlcNAc
How it was run: as §1

[28] = target: Gal(a1-3)Gal(b1-3)GlcNAc(b1-2)Man(a1-3)[Gal(a1-3)Gal(b1-3)GlcNAc(b1-2)Man(a1-6)]Man(b1-4)GlcNAc(b1-4)GlcNAc
How it was run: as §1

[29] = target: Gal(a1-3)Gal(b1-4)GlcNAc(b1-3)GalNAc
How it was run: as §1

[30] = target: Gal(a1-3)Gal(b1-4)[Fuc(a1-3)]GlcNAc
How it was run: as §1

Gal(a1-6)Glc = target: Gal(a1-6)Glc
How it was run: as §1

Gal(b1-3)Gal = target: Gal(b1-3)Gal
How it was run: as §1

[31] = target: Gal(b1-3)GalNAc(b1-3)Gal(a1-4)Gal(b1-4)Glc
How it was run: as §1

Gal(b1-3)GlcNAc = target: Gal(b1-3)GlcNAc
How it was run: as §1

[32] = target: Gal(b1-4)GlcNAc(a1-6)Gal(b1-4)GlcNAc
How it was run: as §1

[33] = target: GlcNAc(a1-3)Gal(b1-4)GlcNAc
How it was run: as §1

[34] = target: GlcNAc(a1-4)Gal(b1-3)GlcNAc
How it was run: as §1

[35] = target: GlcNAc(b1-4)GlcNAc(b1-4)GlcNAc(b1-4)GlcNAc(b1-4)GlcNAc(b1-4)GlcNAc
How it was run: as §1

Kdn(a2-3)Gal(b1-4)Glc = target: Kdn(a2-3)Gal(b1-4)Glc
How it was run: as §1

[36] = target: Neu5Ac(a2-3)Gal(b1-3)GlcNAc6S
How it was run: as §1

[37] = target: Neu5Ac(a2-3)Gal(b1-3)[Fuc(a1-4)]GlcNAc(b1-3)Gal(b1-3)[Fuc(a1-4)]GlcNAc
How it was run: as §1

[38] = target: Neu5Ac(a2-3)Gal(b1-4)GlcNAc(b1-3)Gal(b1-4)[Fuc(a1-3)]GlcNAc
How it was run: as §1

[39] = target: Neu5Ac(a2-3)Gal(b1-4)[Fuc(a1-3)]GlcNAc
How it was run: as §1

[40] = target: Neu5Ac(a2-6)GlcNAc(b1-4)GlcNAc(b1-4)GlcNAc
How it was run: as §1

[41] = target: Neu5Ac(a2-8)Neu5Ac(a2-8)Neu5Ac(a2-8)Neu5Ac(a2-3)[GalNAc(b1-4)]Gal(b1-4)Glc
How it was run: as §1

[42] = target: Neu5Gc(a2-3)Gal(b1-4)[Fuc(a1-3)]GlcNAc
How it was run: as §1

B1: X56-1 (Clostridium perfringens), P26831 (protein)
chain: MGSSHHHHHHSSGLVPRGSHMASDPNRIIATYISNRQDAPTGNPDNIFDNNASTELVYKNPNRIDVGTYVGVKYSNPITLNNVEFLMGANSNPNDTMQKAKIQYTVDGREWIDLEEGVEYTMPGAIKVENLDLKVRGVRLIATEARENTWLGVRDINVNKKEDSNSGVEF
- glycan array binding signal (z-score) [1]: 0.726
- glycan array binding signal (z-score) [2]: 0.136
- glycan array binding signal (z-score) [3]: 0.085
- glycan array binding signal (z-score) (Fuc(a1-3)GlcNAc): -0.245
- glycan array binding signal (z-score) [4]: 0.197
- glycan array binding signal (z-score) [5]: 5.94
- glycan array binding signal (z-score) (Gal3S6S(b1-4)GlcNAc): -0.196
- glycan array binding signal (z-score) [6]: 0.035
- glycan array binding signal (z-score) (GlcNAc(b1-3)Gal(b1-4)Glc): -0.355
- glycan array binding signal (z-score) [7]: -0.172
- glycan array binding signal (z-score) [8]: -0.276
- glycan array binding signal (z-score) [9]: -0.371
- glycan array binding signal (z-score) [10]: -0.387
- glycan array binding signal (z-score) (Man(a1-3)[Man(a1-6)]Man): -0.231
- glycan array binding signal (z-score) [11]: 9.11
- glycan array binding signal (z-score) [12]: 1.06
- glycan array binding signal (z-score) (Neu5Ac(a2-3)GalNAc): -0.264
- glycan array binding signal (z-score) [13]: -0.338
- glycan array binding signal (z-score) [14]: -0.264
- glycan array binding signal (z-score) [15]: -0.039
- glycan array binding signal (z-score) [16]: 0.954

B2: GH98CBM51-1 (Streptococcus pneumoniae) (protein)
chain: MTYLSDMDWSSATHGDIDKTKTVQKDAPFTTGNKGEHTKISLLTSDDKVKYFDKGIGTVADSPSVISYDISGQGFEKFETYIGIDQSANSSRSDHAVVDRIEIEIDGKVVYSSSVTNPEGFRYNTQAQFISVTIPQNAKKISLKSFAGEHTWGDEVVFADAKLIKTVST
- glycan array binding signal (z-score) [1]: -0.187
- glycan array binding signal (z-score) [17]: -0.19
- glycan array binding signal (z-score) (Fuc(a1-2)Gal(b1-4)GlcNAc): -0.191
- glycan array binding signal (z-score) [18]: -0.194
- glycan array binding signal (z-score) [19]: -0.194
- glycan array binding signal (z-score) (Fuc(a1-2)Gal6S(b1-4)Glc): -0.185
- glycan array binding signal (z-score) (Fuc(a1-2)[Gal(a1-3)]Gal): 5.96
- glycan array binding signal (z-score) [20]: 5.12
- glycan array binding signal (z-score) [21]: 8.05
- glycan array binding signal (z-score) [22]: -0.122
- glycan array binding signal (z-score) [23]: 5.07
- glycan array binding signal (z-score) [24]: 5.04
- glycan array binding signal (z-score) [25]: 5.55
- glycan array binding signal (z-score) [26]: 4.91
- glycan array binding signal (z-score) [27]: -0.192
- glycan array binding signal (z-score) (Fuc(b1-3)GlcNAc): -0.193
- glycan array binding signal (z-score) [28]: -0.171
- glycan array binding signal (z-score) [29]: -0.191
- glycan array binding signal (z-score) [30]: -0.186
- glycan array binding signal (z-score) (Gal(a1-6)Glc): -0.186
- glycan array binding signal (z-score) (Gal(b1-3)Gal): -0.181
- glycan array binding signal (z-score) [31]: -0.191
- glycan array binding signal (z-score) (Gal(b1-3)GlcNAc): -0.188
- glycan array binding signal (z-score) [32]: -0.186
- glycan array binding signal (z-score) [33]: -0.193
- glycan array binding signal (z-score) [34]: -0.189
- glycan array binding signal (z-score) [35]: -0.195
- glycan array binding signal (z-score) (Kdn(a2-3)Gal(b1-4)Glc): -0.191
- glycan array binding signal (z-score) [36]: -0.196
- glycan array binding signal (z-score) [37]: -0.184
- glycan array binding signal (z-score) [38]: -0.191
- glycan array binding signal (z-score) [39]: -0.191
- glycan array binding signal (z-score) [12]: -0.182
- glycan array binding signal (z-score) [13]: -0.196
- glycan array binding signal (z-score) [40]: -0.193
- glycan array binding signal (z-score) [41]: -0.184
- glycan array binding signal (z-score) [42]: -0.182
